Most compounds without a hit are left out; they make up all but 5% or so of the library.
SENP7 block – inhibitors of human SENP7 protease; hit rate 1.5% among 330,000; Q9BQF6; inhibition, % at 5 µM; recombinant SENP7, Z-RLRGG-aminoluciferin luminescence, 40 min;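 active means inhibition above about 50% at the single test dose, limit read from the data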;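 further: plate controls were DMSO with enzyme for no effect and no enzyme buffer wells for full effect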
EBI2 antag – blocks human EBI2 receptor beta-arrestin signaling. hit rate 0.81% among 360,000. EBI2 beta-arrestin recruitment, luminescence, 7a,25-OHC stimulated. inhibition, % at 5 µM. AID 651636; in the data active means inhibition above about 38%;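 further: enzyme fragment complementation signal reports receptor beta-arrestin coupling in cells; 0% = agonist plus DMSO wells and 100% = wells without agonist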
AHR activator – activates the human aryl hydrocarbon receptor; P35869; AHR-responsive luciferase reporter cells, luminescence; activation, % at 5 µM; hit rate 2.5% among 320,000; in the data active means activation above about 47%;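 further: 0% = vehicle wells and 100% = reference agonist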
Target sequence (P35869 whole entry, looked up): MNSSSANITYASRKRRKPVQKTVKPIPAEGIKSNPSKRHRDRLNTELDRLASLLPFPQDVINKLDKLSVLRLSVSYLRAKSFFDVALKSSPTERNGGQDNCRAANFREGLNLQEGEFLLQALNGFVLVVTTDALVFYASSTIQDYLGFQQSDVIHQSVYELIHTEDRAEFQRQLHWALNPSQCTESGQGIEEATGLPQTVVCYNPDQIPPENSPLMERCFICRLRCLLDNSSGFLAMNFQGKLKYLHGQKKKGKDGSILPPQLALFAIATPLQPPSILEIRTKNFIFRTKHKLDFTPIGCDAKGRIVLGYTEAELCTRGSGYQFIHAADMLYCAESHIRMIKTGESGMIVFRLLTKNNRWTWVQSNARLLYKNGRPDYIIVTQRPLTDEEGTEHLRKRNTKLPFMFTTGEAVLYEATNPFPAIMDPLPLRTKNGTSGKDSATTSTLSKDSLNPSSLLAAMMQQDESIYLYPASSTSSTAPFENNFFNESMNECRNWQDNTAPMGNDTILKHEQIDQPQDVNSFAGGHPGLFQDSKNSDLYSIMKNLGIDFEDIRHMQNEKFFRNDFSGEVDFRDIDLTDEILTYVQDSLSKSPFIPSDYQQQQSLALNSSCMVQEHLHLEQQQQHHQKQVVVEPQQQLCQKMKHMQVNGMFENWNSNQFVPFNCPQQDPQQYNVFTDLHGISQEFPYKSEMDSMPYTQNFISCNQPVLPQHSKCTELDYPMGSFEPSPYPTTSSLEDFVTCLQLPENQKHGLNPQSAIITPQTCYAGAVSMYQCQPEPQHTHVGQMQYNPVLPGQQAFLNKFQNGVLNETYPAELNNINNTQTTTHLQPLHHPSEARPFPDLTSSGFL
SENP6 block – inhibitors of human SENP6 protease; Q9GZR1; Recombinant SENP6 catalytic domain, aminoluciferin luminescence; inhibition, % at 10 µM; hit rate 1.8% among 330,000; AID 2599;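 active means inhibition above about 50% at the single tested dose, limit read from the data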;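 further: plate controls were DMSO wells with enzyme for no effect and DMSO wells lacking enzyme for full effect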
SENP8 block-1 – inhibitors of human SENP8 protease; Q96LD8; recombinant SENP8, Nedd8 substrate fluorescence; inhibition, % at 20 µM; hit rate 0.64% among 360,000; AID 602440; in the data active means inhibition mostly above about 40%, no sharp cut-off; inactive means mostly below about 27%
SENP8 block-2 – inhibitors of human SENP8 protease | hit rate 1.2% among 330,000 | Q96LD8 | purified SENP8, Z-RLRGG-aminoluciferin cleavage, luminescence | AID 2540 | inhibition, % at 10 µM; in the data active means inhibition above about 50%
Starred values were filed as active, the others as inactive; i = inactive; / = no result given.

SMILES	SENP7 block	EBI2 antag	AHR activator	SENP6 block	SENP8 block-1	SENP8 block-2
Cc1ccc(C(C)C)c(OCc2ccc(C(=O)N/N=C/c3ccc(O)cc3O)cc2)c1	/	-2.8	-3.2	/	-13.0	/
CSc1ccc(C(O)c2ncc(-c3cccc(F)c3)[nH]2)cc1 (stereo unspecified)	/	-7.1	/	/	13.9	/
O=C(Nc1cccc2ncccc12)c1ccc(Cl)cc1	1.2	7.2	65.4*	-4.6	13.7	1.8
O=C(Nc1ccccc1)O[C@@H]1C[C@H]2CCC(=O)N3CC[C@@H](C1)[C@@H]23	59.8*	/	7.3	56.4*	/	54.6*
COc1ccc(NC(=O)N(C)C[C@H]2Oc3cc(Br)ccc3S(=O)(=O)N([C@H](C)CO)C[C@@H]2C)cc1	/	1.4	/	/	11.2	/
Cc1cc(C(=O)Nc2ccc3[nH]ccc3c2)no1	1.4	-10.5	4.0	-13.6	-12.2	-14.2
CC(C)c1ccc(NC(=O)c2ccc3snnc3c2)cc1	-6.2	15.2	14.0	-15.6	9.2	-9.4
O=C(NNC(=O)c1cc(-c2ccncc2)nc2ccccc12)c1cccc(Cl)c1	4.9	7.9	14.6	1.5	-8.6	-3.0
CC1=NN=C(c2ccccc2)C(c2c[nH]c3ccccc23)N1O (stereo unspecified)	1.2	-14.4	68.1*	-6.3	-34.0	1.6
COc1cc2c(cc1OC)C(c1ccc(-c3ccccc3Cl)o1)=NCC2	6.9	49.1*	14.1	-8.9	-108.5	6.0
Cc1ccc(C(=O)/C=C/c2ccc3ncccc3c2)cc1	-12.3	12.7	2.0	-10.5	6.5	-17.0
COc1ccc(N/C=C2/Sc3ccccc3NC2=O)cc1	-14.4	-3.8	55.0*	2.9	9.5	-29.0
O=C(Nc1ccc(Cl)c(Cl)c1)Nc1ccon1	10.1	-15.0	70.8*	27.7	2.5	3.8
COc1ccc(C(C(=O)NC2CCCC2)N(CCCO)C(=O)c2snc(C(N)=O)c2N)cc1 (stereo unspecified)	-7.6	3.5	0.1	-36.2	-207.0	-15.3
c1ccc(Cn2nnnc2C(c2cccnc2)N2CCN(c3ccccc3)CC2)cc1 (stereo unspecified)	4.3	3.2	79.0*	-11.4	19.6	6.0
CN(C(=O)c1cccn(Cc2ccccc2)c1=O)c1ccccc1	5.8	-5.7	-0.1	21.6	11.9	10.8
CCCCC(=O)Nc1nc2c(s1)COc1ccccc1-2	1.5	5.0	48.6*	22.0	-2.0	-18.5
Cc1cc(C)c(-c2csc(NC(=O)C3=COCCO3)n2)c(C)c1	-0.1	3.1	7.6	-8.0	1.2	2.6
O=C(Cc1ccccc1)O/N=C1\CCCc2ccccc21	35.3	-2.0	-0.2	-11.1	3.8	34.5
Fc1cc(F)c2nc(Nc3nc4cc5c(cc4s3)OCO5)sc2c1	/	6.9	38.4	/	-409.4	/
CC1=NNC(=O)/C1=C\c1cn(-c2ccccc2)nc1-c1ccc(F)cc1	/	86.1*	/	/	12.9	/
COC(=O)c1cn[nH]c1NC(=S)Nc1ccc(Cl)c(Cl)c1	40.5	3.9	48.5*	36.8	14.3	-15.7
COc1ccc2cc(Br)ccc2c1CC(=O)NCCCN1CCOCC1	4.3	-3.6	-1.7	-6.5	15.6	-3.4
O=C(COC(=O)c1ccc(F)cc1F)Nc1ccc(S(=O)(=O)N2CCOCC2)cc1	/	-3.2	/	/	12.2	/
CC(c1ccccc1)N1C(=O)c2ccc(C(=O)Nc3ccc(Br)cc3C(=O)O)cc2C1=O (stereo unspecified)	12.9	-1.9	0.9	4.1	13.2	-3.5
SMILES	SENP7 block	EBI2 antag	AHR activator	SENP6 block	SENP8 block-1	SENP8 block-2
Cc1nnc(-c2cnn(C)c2N)n1Cc1cccc(Cl)c1	-1.4	3.6	54.1*	5.6	36.9	0.6
CCCn1c(NC(=O)c2ccccc2Br)nc2ccccc21	4.6	3.4	47.3*	1.7	-53.7	6.6
Cc1ccc2oc(-c3cccc(NC(=O)c4ccc(Br)o4)c3)nc2c1	-4.8	1.5	59.5*	-10.1	-132.6	-10.5
Clc1ccc(/C=N/Nc2nnc(Cl)c3ccccc23)cc1	22.0	7.1	28.3	-19.7	13.9	-8.4
FC(F)Oc1ccccc1/C=N/n1cnc2ccccc21	-8.4	-0.8	49.1*	6.6	3.4	-13.9
COc1ccc(/C=N/Nc2nnc(-c3ncc[nH]3)c3ccccc23)cc1	-2.0	7.0	61.5*	-9.1	-37.3	-8.5
O=C1c2cccc3c([N+](=O)[O-])ccc(c23)C(=O)N1c1ccc(Cl)cn1	3.1	44.2*	-8.9	16.3	-287.0	-13.0
O=[N+]([O-])c1ccccc1S(=O)(=O)N1CCN(c2ccc(F)cc2)CC1	-11.3	4.6	0.0	-6.3	18.9	-4.1
O=C(O)c1ccc(-c2nc3ccccc3[nH]2)cc1	73.0*	-1.7	2.1	75.1*	-447.8	62.5*
Cc1ccc(S(=O)(=O)N(C)c2ccc(C(=O)NCCc3ccccc3)cc2)cc1	2.0	3.3	5.1	1.1	11.1	2.1
O=C(O)[C@@H]1Cc2c([nH]c3ccccc23)C2CCC(=O)N21 (stereo partly specified)	-3.0	-13.5	18.2	-39.4	-107.5	3.5
O=C(CSc1nc2ccccc2[nH]1)Nc1nc(-c2ccc(Br)cc2)cs1	-4.3	5.2	48.0*	-22.0	-5.3	-18.0
CCC1(C2C=COC=C2)NC(=O)NC1=O (stereo unspecified)	/	7.3	/	/	7.3	/
NNC(=O)c1cccc(COc2cccc(Br)c2)c1	-4.0	-0.1	51.5*	0.9	10.2	-2.3
O=C(/C=C/c1cccc([N+](=O)[O-])c1)NCCN1C(=O)S/C(=C\c2cccnc2)C1=O	1.3	-0.3	7.4	11.3	22.0	-4.8
COc1ccccc1-n1cc(-c2ccc(Br)cc2)[nH]c1=S	4.3	0.8	77.6*	22.0	3.2	3.5
O=C(NNc1nc2cc3c(cc2s1)OCCO3)c1ccccc1	3.6	-8.6	73.9*	-20.3	7.5	2.5
Nc1ccccc1-c1nc2ccccc2[nH]1	17.6	2.5	55.1*	20.7	-262.5	-11.2
Cc1ccc(-n2nnnc2-c2cnc3ccc(Cl)cc3c2-c2ccccc2)cc1	-5.6	14.7	1.5	2.2	16.8	-3.6
C(=N\Nc1nc2ccccc2[nH]1)/c1c[nH]c2ccccc12	-8.2	14.9	107.8*	12.1	-76.5	-1.5
COC(=O)/C(=C\c1ccc2c(c1)c1ccccc1n2C)NC(=O)c1ccccc1	0.5	4.3	76.5*	-1.9	-136.7	-4.4
CC(=O)Nc1cc(C)ns1	/	3.9	/	/	3.3	/
Brc1cc2c(cc1-c1nc3ccccc3s1)OCO2	0.2	11.7	53.5*	16.6	5.7	-11.0
COc1cc(-n2c(=O)c3ccccc3n(Cc3cc(=O)n4ccccc4n3)c2=O)cc(OC)c1OC	2.9	-9.8	-0.9	2.8	-368.2	-2.4
CCc1ccc(NC(=O)C2CC(=O)N(C(C)C)C2)cc1 (stereo unspecified)	4.2	-5.5	78.0*	-10.5	17.4	0.0
COC1=CC(=O)c2c(ccc3ncnc(N)c23)C1=O	/	-30.2	/	/	83.7*	/

Screening results from PubChem.
